Results reported in PubChem BioAssay AID1326 (NMMLSC, 2008).
Among all 190,000 compounds or so, about 130 (0.068%) were called active. The list comes from a sample in which actives are over-represented; it also holds similar structures and randomly drawn compounds. Unmarked numbers belong to inactive results. Rule as the data show it: active = inhibition above about 40%; inactive = the rest.

Target: ATP-dependent translocase ABCB1 (Homo sapiens) (UniProt P08183)
Assay: ABCB1 efflux pump inhibitors, primary screen, cell-based, multiplex, flow cytometry, ABCG2 counter-screen (AID 1326);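 also: 0% = vehicle and 100% = reference inhibitor; higher value means more JC-1 retained so stronger ABCB1 efflux block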
Conditions: CCRF-Adr cells, JC-1 efflux, at 6.6 µM, stronger effect = higher value

ATP-dependent translocase ABCB1 (Homo sapiens), sequence (P08183 whole entry, looked up): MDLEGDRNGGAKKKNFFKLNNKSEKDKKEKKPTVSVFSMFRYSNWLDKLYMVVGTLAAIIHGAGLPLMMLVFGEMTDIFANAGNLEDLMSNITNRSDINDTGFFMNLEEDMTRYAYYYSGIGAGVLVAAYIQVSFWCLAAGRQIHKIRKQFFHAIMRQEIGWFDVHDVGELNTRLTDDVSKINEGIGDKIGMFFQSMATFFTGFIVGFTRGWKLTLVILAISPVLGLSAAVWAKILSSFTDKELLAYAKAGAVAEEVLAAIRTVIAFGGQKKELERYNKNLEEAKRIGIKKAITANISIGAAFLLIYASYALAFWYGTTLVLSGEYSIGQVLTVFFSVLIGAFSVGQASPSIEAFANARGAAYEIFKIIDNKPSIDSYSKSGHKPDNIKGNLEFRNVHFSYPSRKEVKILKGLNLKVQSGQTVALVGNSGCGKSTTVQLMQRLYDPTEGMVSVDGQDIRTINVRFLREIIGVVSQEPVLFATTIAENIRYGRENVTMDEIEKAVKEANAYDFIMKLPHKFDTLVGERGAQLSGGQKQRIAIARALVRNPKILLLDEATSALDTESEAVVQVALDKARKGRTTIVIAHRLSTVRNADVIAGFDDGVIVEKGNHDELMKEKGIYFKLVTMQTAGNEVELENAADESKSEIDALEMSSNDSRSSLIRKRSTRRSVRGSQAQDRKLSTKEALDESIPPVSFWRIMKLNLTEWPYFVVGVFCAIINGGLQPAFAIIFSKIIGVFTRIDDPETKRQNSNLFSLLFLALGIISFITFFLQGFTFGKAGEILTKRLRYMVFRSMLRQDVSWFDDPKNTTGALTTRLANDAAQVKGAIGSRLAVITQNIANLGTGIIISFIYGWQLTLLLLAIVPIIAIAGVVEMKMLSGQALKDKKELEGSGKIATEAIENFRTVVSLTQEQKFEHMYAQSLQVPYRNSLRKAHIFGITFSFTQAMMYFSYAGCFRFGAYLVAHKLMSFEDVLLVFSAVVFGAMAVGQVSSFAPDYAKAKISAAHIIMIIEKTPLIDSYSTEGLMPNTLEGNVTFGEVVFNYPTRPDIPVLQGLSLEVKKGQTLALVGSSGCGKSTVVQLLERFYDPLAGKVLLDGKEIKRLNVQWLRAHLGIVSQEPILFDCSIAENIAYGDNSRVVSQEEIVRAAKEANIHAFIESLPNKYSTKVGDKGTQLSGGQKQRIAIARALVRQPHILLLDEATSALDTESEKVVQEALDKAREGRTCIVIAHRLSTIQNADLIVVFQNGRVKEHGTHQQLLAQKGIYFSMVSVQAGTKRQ

Compound	inhibition
COc1cc(C(=O)NCc2nnc(SCC(=O)Nc3nc4ccc(C)cc4s3)o2)cc(OC)c1OC	-2.31%
COC(=O)c1ccc(OCC(O)CN(CCO)CC(O)Cn2ccc3ccccc32)cc1 (centres undefined)	0.69%
Cc1ccc2nc(-c3cccnc3)c(NC3CCCC3)n2c1	1.9%
CN(c1ccccc1)S(=O)(=O)c1cc(C(=O)OCC(=O)N2CCN(C(=O)c3ccco3)CC2)ccc1Cl	0.19%
O=C(COC(=O)c1ccccc1C(=O)N1CCN(c2ccccc2)CC1)NCc1ccccc1	1.33%
Cc1ccc2c(c1)C1CN(C)CCC1N2C(=S)Nc1ccc(Cl)cc1Cl (centres undefined)	-0.2%
CS(=O)(=O)c1ccc2nc(NC(=O)c3ccc(Cl)nc3)sc2c1	0.4%
Cc1nc(S(=O)(=O)c2ccc(Br)cc2)nc2c1CCC2	0.58%
N#Cc1c(NC(=O)c2ccc(N3CCOCC3)c([N+](=O)[O-])c2)sc2c1CCCC2	0.71%
Cc1nc(CN2CCN(C(=O)CCc3nnc(Cc4c[nH]c5ccccc45)o3)CC2)cs1	-1.57%
CC1CCCN(CC(O)COc2ccc3c(c2)OCO3)C1 (centres undefined)	0.12%
CCn1c(COc2c(C)cccc2C)nnc1SCc1nc2ccccc2c(=O)[nH]1	0.72%
COC(=O)c1c(C(=O)OC)c(-c2cccc(C)c2)n2c1CS(=O)C2 (centres undefined)	0.19%
Cc1c(C(=O)c2cccc([N+](=O)[O-])c2)c2ccccn2c1CCC#N	2.01%
CCC(c1nnnn1C1CCCC1)N(Cc1cccs1)Cc1cc2cccc(C)c2[nH]c1=O (centres undefined)	6.67%
Cc1cccc2cc(CN(Cc3ccc4c(c3)OCO4)Cc3nnnn3C3CCCC3)c(=O)[nH]c12	7.85%
COc1ccc(C(=O)COC(=O)c2nn(C)c(=O)c3ccccc23)c(OC)c1	0.19%
COC(=O)c1ccc(CSc2nncn2N)cc1	-0.7%
CCC(=O)c1ccc(N2CCN(C(=O)c3cc([N+](=O)[O-])ccc3F)CC2)c(F)c1	2.09%
COc1ccc(NS(=O)(=O)c2cc(NC(=O)C3CCCCC3)ccc2N2CCOCC2)cc1	0.89%

Compound	inhibition
Cc1cccc(C)c1OCC(O)CN1CCCCC1 (centres undefined)	0.13%
COc1ccccc1N1CCN(/N=C\C(Br)=C\c2ccccc2)CC1	0.81%
CCCc1cc(=O)[nH]c(SCc2cc(=O)oc3c(C)c(C)ccc23)n1	-1.22%
Cc1ccc(CNC(=O)CCNS(=O)(=O)c2ccc(Br)s2)cc1	-0.56%
COc1ccc(Cn2c(=O)cc(C)[nH]c2=S)cc1	1.2%
COC(=O)c1cc(NC(=O)CN2CCN(C(C)=O)CC2)cc(C(=O)OC)c1	1.14%
C/C(CC1CC(C)(C)OC1=O)=N/Nc1nc(-c2ccccc2)cs1 (centres undefined)	-0.4%
O=C(CCS(=O)(=O)Cc1ccccc1)Nc1ccc2c(c1)OCCO2	0.73%
Cc1nnsc1C(=O)Nc1cccc(Cl)c1C	0.41%
Nc1nc(SCC(=O)NN(c2ccccc2)c2ccccc2)n[nH]1	0.84%
CCC(C)(C)NC(=O)C(c1cccc(OC)c1OC)N(CC(C)C)C(=O)CCC(=O)Nc1cc(C)on1 (centres undefined)	1.31%
Nc1ccc(Cl)c(S(=O)(=O)Nc2ccccc2Cl)c1	0.19%
CCCCN1C(=S)NC[C@@H]1C(C)CC (some centres undefined)	0.02%
CC(C)(C)OC(=O)N1CCC(NC(=O)c2[nH]cnc2C(=O)N[C@@H](Cc2ccccc2)C(=O)OCc2ccccc2)CC1	15.7%
CN(C)C(=O)N1CCNCC1	-0.13%
N#Cc1cnn2cc(CCN3CCOCC3)c(-c3ccc(F)cc3)nc12	1.26%
Cc1ccc(OCC(O)CN2CCN(CC(O)COc3ccc(C)cc3Cl)CC2)c(Cl)c1 (centres undefined)	77.3% (active)
CCC(CC)c1nnc(NC(=O)/C=C/c2ccco2)s1	0.26%
CCCCC(=O)Nc1ccc(C(=O)Nc2cc(C(F)(F)F)ccc2Cl)cc1	-0.36%
C=C(C)c1cccc(C(C)(C)NC(=O)NCCN(CC)CC)c1	0.61%

Compound	inhibition
CCC(C(=O)Nc1ccc(C(C)C)cc1)c1ccccc1 (centres undefined)	0.19%
O=C(CN(C(=O)c1csnn1)c1cccc(F)c1)NCc1ccc(F)cc1	1.22%
COc1ccc(-c2[nH]ncc2CN(Cc2nccn2C)C(C)C)cc1F	2.14%
COc1cc(CNC2CCCC2)c(Br)cc1OCc1ccccc1	0.98%
CC/C(=N\NC(=O)c1ccccc1Cl)c1ccc(Br)s1	1.38%
CCCN1CNC(=S)N(CCc2ccccc2)C1	0.53%
N#Cc1c(NC(=O)C2CCCO2)sc2c1CCCCC2 (centres undefined)	1.4%
CC(=O)c1ccc(NC(=O)CSC(=S)N2CCCC2)cc1	0.83%
O=C1N/C(=N\N=C\c2ccco2)SC1Cc1ccc(F)cc1 (centres undefined)	-0.31%
Cc1c(CCOC(=O)c2cc([N+](=O)[O-])ccc2Cl)sc[n+]1CCCCS(=O)(=O)[O-]	1.17%
CCc1nnc(NC(=O)CSc2nnnn2-c2cccc(C(C)=O)c2)s1	0.21%
O=C(N/N=C/c1sc(N2CCCCC2)nc1-c1cccs1)c1cccnc1	-0.08%
Cc1ccccc1OCC(O)CN1CCN(c2ccccn2)CC1 (centres undefined)	2.19%
CCOCCCn1c(NN)nc2ccccc2c1=O	0.54%
CCCCCc1nnc(NC(=O)c2ccc(=O)n(C)n2)s1	0.44%
CCn1c(-c2cccnc2Cl)nc2cc(C)c(C)cc21	0.26%
O=S(=O)(c1ccccc1)c1nc(-c2ccccc2F)oc1NCc1cccnc1	5.26%
COCC(C)n1c(C)cc(C(=O)COc2ccc(C)nc2[N+](=O)[O-])c1C (centres undefined)	0%
NS(=O)(=O)c1cccc(NC(=O)CSc2nc3ccccc3n2-c2ccccc2)c1	-1.23%
